The source of these data is PubChem BioAssay (NCI).

About 83,000 compounds went through this panel and 20% of them were active in at least one assay; those are over-represented in the sample as a whole.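 Single-dose data. Exposure time 48 hours. Values below 10 considered active.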 Values without a mark were called inactive. Calls of active or inactive are those of the source.

What all share (assay): NCI-60 one-dose screen, 48 h (100 = growth as untreated, 0 = no growth, -100 = all killed)
Conditions in all cases: 10 µM unless noted

Experiment [1] deals with DU-145 prostate.
In experiment [2] the test system is K-562 leukemia.
The test system of experiment [3] is MALME-3M melanoma.
The test system of experiment [4] is MDA-MB-231 breast.
The subject of experiment [5] is RXF 393 renal.
Experiment [6] deals with SF-268 CNS.
Experiment [7] has as its system SF-295 CNS.
For experiment [8], the system named is SF-539 CNS.
Experiment [9] relates to UACC-257 melanoma.
The test system of experiment [10] is M14 melanoma.
In experiment [11] the test system is HT29 colon.
For experiment [12], the system named is SNB-75 CNS.
Experiment [13] relates to SNB-19 CNS.
For experiment [14], the system named is U251 CNS.
Experiment [15] concerns PC-3 prostate.
Experiment [16] deals with SK-MEL-5 melanoma.
The test system of experiment [17] is UACC-62 melanoma.
Experiment [18] relates to LOX IMVI melanoma.
For experiment [19], the system named is SK-MEL-28 melanoma.

For the compound `COCCn1cc(-c2csc(-c3c[nH]c4ccc(Br)cc34)n2)c2cccnc21`, the growth was 46.7% in experiment [1]; 0.0972% (active) in experiment [2]; 53.1% in experiment [3]; 4.45% (active) in experiment [4]; 58.9% in [5]; 44.3% in experiment [6]. Besides, the growth in experiment [7] is 17.7%; in experiment [8], 45.5%; in experiment [9] it was 28.9%; in [10] it was 14.3%; in [11], 18.2%; in experiment [12], 39.7%. The growth in experiment [13] was 55.6%; in [14], 36.5%; in [15] it was 16%; in [16], 19.9%; in [17], 44.7%; in experiment [18], -10.7% (active). Also, the growth in experiment [19] is 52.3%.
With `S=c1[nH]c(=S)c2c(-c3ccccc3)c(-c3ccccc3)oc2[nH]1`, the growth in [1] is 109%; in experiment [2] it was 80.2%; in experiment [3] it was 107%; in [4], 99%; in experiment [5] it was 91.2%; in experiment [6] it was 104%. In addition, the growth in experiment [7] is 97.5%; in experiment [8] it was 98.3%; in [9], 80.1%; in experiment [10] it was 105%; in experiment [11], 102%; in [12] it was 95.2%. The growth in experiment [13] is 96.2%; in experiment [14], 95.9%; in experiment [15], 103%; in [16], 108%; in [17] it was 93.9%; in [18] it was 96.5%. Moreover, the growth in [19] was 105%.
As for `C=C1C(=O)O[C@H]2[C@H]1CC/C(COC(=O)/C=C\C(=O)NCc1ccc(Cn3c(=O)sn(CCCCC)c3=O)cc1)=C\CC[C@@]1(C)O[C@@H]21`, the growth in experiment [1] is 49.2%; in [2] it was 12.6%; in [3], 52.4%; in experiment [4], 71.4%; in experiment [5] it was 74.9%; in experiment [6] it was 92.5%. Moreover, the growth was 101% in [7]; 78.7% in experiment [8]; 75.8% in experiment [9]; 43.9% in experiment [10]; 41.3% in [11]; 110% in [12]. For the same compound, the growth in [13] was 94.8%; in [14], 84.4%; in [16], 106%; in experiment [17], 70.1%; in [18], 62.6%; in experiment [19] it was 91.1%.
Turning to `COc1ccc(C(=S)N2CCN(c3ccc(Cl)cc3)CC2)cc1`, the growth in [1] is 113%; in [2], 88%; in experiment [3], 125%; in [4], 76.7%; in [5], 126%; in experiment [6] it was 100%. The growth is 117% in experiment [7]; 102% in experiment [8]; 96.1% in experiment [9]; 99.7% in experiment [10]; 102% in [11]; 112% in [12]. Moreover, the growth in experiment [13] was 86.3%; in experiment [14], 101%; in experiment [15], 103%; in experiment [16], 96.8%; in experiment [17], 84.5%; in experiment [19], 110%.
Take `Cc1cccc[n+]1C1c2ccccc2-c2ccccc21`: the growth is 110% in experiment [1]; 86.6% in experiment [2]; 99.3% in experiment [3]; 98.5% in experiment [4]; 102% in experiment [5]; 94.4% in experiment [6]. In addition, the growth in experiment [7] was 99.1%; in experiment [8], 92.7%; in experiment [9], 90.3%; in [10], 93.7%; in experiment [11] it was 79.2%; in experiment [12] it was 94.1%. In addition, the growth in experiment [13] is 89.7%; in experiment [14], 83.1%; in [15], 67.6%; in experiment [16] it was 94.5%; in experiment [17], 92.3%; in [18], 97.8%. Also, the growth in experiment [19] is 102%.
As for `Cc1ccc(C)c(/C=C2\CN(C(=O)OC(C)(C)C)C/C(=C\c3cc(C)ccc3C)C2=O)c1`, the growth is 37.7% in experiment [1]; 7.09% (active) in [2]; 67.7% in experiment [3]; 92.1% in [4]; 91.1% in experiment [5]; 53.6% in experiment [6]. For the same compound, the growth in experiment [7] was 55.9%; in experiment [8], 94.9%; in experiment [9], 59.4%; in experiment [10] it was 20.1%; in experiment [11] it was 9.93% (active); in experiment [12], 78.5%. Also, the growth in experiment [14] was 15.9%; in [15], 46.6%; in experiment [16] it was 45%; in experiment [17] it was 37.3%; in [18], 0.926% (active); in experiment [19] it was 41.3%.
As to `Nc1nc(N)c2c(n1)NC(c1ccc(Cl)cc1)C1CCc3ccccc3C1=N2` (stereo not drawn), the growth was 64.1% in [1]; 31% in experiment [2]; 19.6% in experiment [3]; 76.8% in experiment [4]; 83.3% in experiment [5]; 72.3% in experiment [6]. The growth in [7] was 20.7%; in experiment [8], 54.3%; in experiment [9], 58.2%; in experiment [10] it was 70.4%; in experiment [11] it was 41.9%; in experiment [12] it was 62.1%. Also, the growth in experiment [13] was 76.1%; in experiment [14], 51.1%; in experiment [15] it was 51.6%; in experiment [16], 7.87% (active); in experiment [18], 56.8%; in [19], 91.3%.
Turning to `O=C(CI)NC(=O)NC(=O)NCc1ccccc1`, the growth in experiment [1] is 78.2%; in [2] it was -59.8% (active); in [3], -59% (active); in experiment [4] it was 11.3%; in [5], 48.5%; in experiment [6], 58.5%. Moreover, the growth in [7] was 91.6%; in [8], 27.3%; in experiment [9] it was 83%; in [10], 6.48% (active); in experiment [11] it was 17.2%; in [12] it was 81.4%. Besides, the growth was 101% in experiment [13]; 84% in [14]; 93.9% in experiment [15]; 56.1% in experiment [16]; 79.3% in experiment [17]; -77.7% (active) in experiment [18]. The growth in [19] was 49.4%.
